# Results reported in PubChem BioAssay (Tox21).
# Records with an inconclusive call do not appear. Entries that show only a call come without a potency. Calls of active or inactive are those of the source. Unless noted, calls come from the whole dose curve; as a rule, active = well fitted curve in the direction sought with a large enough effect in the repeat runs; inconclusive = weak or mixed curves; inactive = no such curve, though single readings can be large; an effect the other way counts as inactive or inconclusive.
# Assay: qHTS assay to identify small molecule agonists of the progesterone receptor (PR) signaling pathway - cell viability counter screen (AID 1346799; calls by dose curve; note: nearly all actives have a fitted effect of over 45% in size; note: potency is the fitted concentration of half-maximal effect)
# Conditions: PR-UAS-bla HEK293T viability, CellTiter-Glo luminescence, 16 h; series mostly up to 92.4 µM
# Summary of the method: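 PR-UAS-bla HEK293T cells, 3,000 per well in medium with 2% charcoal-stripped FBS, were preincubated 6 hr at 37C, then exposed to compounds for 16 hr; viability was read as CellTiter-Glo luminescence after 30 min at room temperature.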
row,Structure (SMILES),Potency
1,CN1CC(=O)N2[C@H](c3ccc4c(c3)OCO4)c3[nH]c4ccccc4c3C[C@@H]2C1=O,inactive
2,CC(CN(C)C)C(C)(O)Cc1ccc(Cl)cc1 (centres undefined),16.8 µM (active)
3,OC1(c2ccccc2)CCNCC1,inactive
4,CO/N=C(/C(=O)N[C@@H]1C(=O)N2C(C(=O)O)=C(COC(N)=O)CS[C@H]12)c1ccco1,inactive
5,CCCCCCCCCI,inactive
6,O=C1NC(=O)c2cc([N+](=O)[O-])ccc21,inactive
7,C[C@@]12CCC[C@H]1[C@@H]1CC[C@H]3C[C@@H](O)CC[C@]3(C)[C@H]1CC2,inactive
8,Cc1ccccc1N=C(N)Nc1ccccc1C,inactive
9,O[C@@H]1CO[C@H]2[C@@H]1OC[C@@H]2O,inactive
10,CCC(=O)OC,inactive
11,CC(C)(O)c1ccc(CNC(=O)c2cccnc2Oc2ccc3nonc3c2)cc1,inactive
12,NC1[C@H]2CN(c3nc4c(cc3F)c(=O)c(C(=O)O)cn4-c3ccc(F)cc3F)C[C@@H]12 (some centres undefined),inactive
13,CC1=C(CC=O)C(C)(C)CCC1,inactive
14,CC(=O)NC1(c2cccc(F)c2)CCN(CC[C@@]2(c3ccc(Cl)c(Cl)c3)CN(c3ccccc3)C(=O)CO2)CC1,21.7 µM (active)
15,C[C@@H](O)[C@H]1C(=O)N2C(C(=O)O)=C([C@H]3CCCO3)S[C@H]12,inactive
16,C=CC(C)(CCC=C(C)C)OC(=O)CC(C)C (centres undefined),inactive

# Assay: qHTS assay to identify small molecule antagonists of the TGF-beta/Smad signaling pathway - cell viability counter screen (AID 1346824); note: nearly all actives have a fitted effect of over 50% in size
# Conditions: SBE-bla HEK293T viability, CellTiter-Glo luminescence; series mostly up to 76.8 µM
# Summary of the method: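 SBE-bla HEK 293T cells were plated overnight at 37 C, then given compounds in DMSO plus TGF-beta1 (added as 0.25 ng/mL solution) for 5 hr. After the bla read, CellTiter-Glo was added to the same wells and luminescence read after 30 min at room temperature.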
row,Structure (SMILES),Potency
1,CN1CC(=O)N2[C@H](c3ccc4c(c3)OCO4)c3[nH]c4ccccc4c3C[C@@H]2C1=O,inactive
2,CCOc1ccccc1O[C@H](c1ccccc1)[C@H]1CNCCO1,inactive
3,O=C=Nc1cccc(C(F)(F)F)c1,inactive
4,COc1cc(Nc2c(C#N)cnc3cc(OCCCN4CCN(C)CC4)c(OC)cc23)c(Cl)cc1Cl,inactive
5,CC(CN(C)C)C(C)(O)Cc1ccc(Cl)cc1 (centres undefined),inactive
6,CCOC(=O)c1ccc(O)c(O)c1,inactive
7,CC(C)C[C@H](NC(=O)[C@H](CCc1ccccc1)NC(=O)CN1CCOCC1)C(=O)N[C@@H](Cc1ccccc1)C(=O)N[C@@H](CC(C)C)C(=O)[C@@]1(C)CO1,inactive
8,COC(=O)C1=C(C)NC(C)=C(C(=O)O[C@@H]2CCCN(Cc3ccccc3)C2)[C@@H]1c1cccc([N+](=O)[O-])c1,inactive
9,CO/N=C(/C(=O)N[C@@H]1C(=O)N2C(C(=O)O)=C(COC(N)=O)CS[C@H]12)c1ccco1,inactive
10,Oc1c(I)cc(I)c2cccnc12,inactive
11,CC1(CN2CCC(n3c(=O)[nH]c4ccccc43)CC2)OCc2ccccc2-n2cccc21 (centres undefined),inactive
12,CCCCCCCCCI,inactive
13,Cc1cc2c(OCC(CNC(C)(C)C)OC(=O)c3ccccc3)cccc2[nH]1 (centres undefined),inactive
14,CCOc1ccc(Cc2nccc3cc(OCC)c(OCC)cc23)cc1OCC,inactive
15,C[C@@]12CCC[C@H]1[C@@H]1CC[C@H]3C[C@@H](O)CC[C@]3(C)[C@H]1CC2,inactive
16,Cc1[nH]cnc1CN1CCc2c(c3ccccc3n2C)C1=O,inactive
17,C=C(C)[C@@H]1CCC2=CCC[C@@H](C)[C@]2(C)C1,inactive
18,Cc1ccccc1N=C(N)Nc1ccccc1C,inactive
19,O=[N+]([O-])c1cc(C2CCCCC2)c(O)c([N+](=O)[O-])c1,inactive
20,O[C@@H]1CO[C@H]2[C@@H]1OC[C@@H]2O,inactive
21,CCC(=O)OC,inactive
22,CC1CC(C)C(=O)C1=O (centres undefined),inactive
23,CC(C)(O)c1ccc(CNC(=O)c2cccnc2Oc2ccc3nonc3c2)cc1,inactive
24,CC1=C(CC=O)C(C)(C)CCC1,inactive
25,CC(=O)NC1(c2cccc(F)c2)CCN(CC[C@@]2(c3ccc(Cl)c(Cl)c3)CN(c3ccccc3)C(=O)CO2)CC1,inactive
26,O=C(CCc1ccc(O)cc1)c1c(O)cc(O)cc1O,inactive
27,C[C@@H](O)[C@H]1C(=O)N2C(C(=O)O)=C([C@H]3CCCO3)S[C@H]12,inactive
28,O=C(OC(=O)c1ccccc1)c1ccccc1,inactive
29,C=CC(C)(CCC=C(C)C)OC(=O)CC(C)C (centres undefined),inactive
30,CC=C(Cl)Cl,inactive

# Assay: qHTS assay to identify small molecule agonists of the TGF-beta/Smad signaling pathway - cell viability counter screen (AID 1346829); note: top concentration of the series differs between compounds; nearly all actives have a fitted effect of over 45% in size
# Conditions: SBE-bla HEK293T viability, CellTiter-Glo luminescence, 5 h; series mostly up to 76.8 µM
# Summary of the method: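 Compound-treated SBE-bla HEK 293T cells (5 hr, 37 C) were assessed for viability with CellTiter-Glo in parallel with the reporter read.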
row,Structure (SMILES),Potency
1,COC(=O)c1nc(Cl)c(Cl)nc1N,inactive
2,Cc1c(C)c2c(c(C)c1OC(=O)CCC(=O)OCCO)CC[C@@](C)(CCC[C@H](C)CCC[C@H](C)CCCC(C)C)O2,inactive
3,CN1CC(=O)N2[C@H](c3ccc4c(c3)OCO4)c3[nH]c4ccccc4c3C[C@@H]2C1=O,inactive
4,CCOc1ccccc1O[C@H](c1ccccc1)[C@H]1CNCCO1,inactive
5,O=C=Nc1cccc(C(F)(F)F)c1,inactive
6,COc1cc(Nc2c(C#N)cnc3cc(OCCCN4CCN(C)CC4)c(OC)cc23)c(Cl)cc1Cl,inactive
7,CC(CN(C)C)C(C)(O)Cc1ccc(Cl)cc1 (centres undefined),inactive
8,CCOC(=O)c1ccc(O)c(O)c1,inactive
9,OC1(c2ccccc2)CCNCC1,inactive
10,CC(C)C[C@H](NC(=O)[C@H](CCc1ccccc1)NC(=O)CN1CCOCC1)C(=O)N[C@@H](Cc1ccccc1)C(=O)N[C@@H](CC(C)C)C(=O)[C@@]1(C)CO1,inactive
11,COC(=O)C1=C(C)NC(C)=C(C(=O)O[C@@H]2CCCN(Cc3ccccc3)C2)[C@@H]1c1cccc([N+](=O)[O-])c1,inactive
12,CO/N=C(/C(=O)N[C@@H]1C(=O)N2C(C(=O)O)=C(COC(N)=O)CS[C@H]12)c1ccco1,inactive
13,Oc1c(I)cc(I)c2cccnc12,inactive
14,CC1(CN2CCC(n3c(=O)[nH]c4ccccc43)CC2)OCc2ccccc2-n2cccc21 (centres undefined),inactive
15,CCCCCCCCCI,inactive
16,O=C1NC(=O)c2cc([N+](=O)[O-])ccc21,inactive
17,Cc1cc2c(OCC(CNC(C)(C)C)OC(=O)c3ccccc3)cccc2[nH]1 (centres undefined),inactive
18,CCOc1ccc(Cc2nccc3cc(OCC)c(OCC)cc23)cc1OCC,inactive
19,C[C@@]12CCC[C@H]1[C@@H]1CC[C@H]3C[C@@H](O)CC[C@]3(C)[C@H]1CC2,inactive

row,Structure (SMILES),Potency
1,Cc1[nH]cnc1CN1CCc2c(c3ccccc3n2C)C1=O,inactive
2,O=c1c(O)c(-c2ccc(O)cc2)oc2cc(O)cc(O)c12,inactive
3,C=C(C)[C@@H]1CCC2=CCC[C@@H](C)[C@]2(C)C1,inactive
4,Cc1cccc(O)c1N,inactive
5,Cc1ccccc1N=C(N)Nc1ccccc1C,inactive
6,O=[N+]([O-])c1cc(C2CCCCC2)c(O)c([N+](=O)[O-])c1,inactive
7,O[C@@H]1CO[C@H]2[C@@H]1OC[C@@H]2O,inactive
8,CCC(=O)OC,inactive
9,CC1CC(C)C(=O)C1=O (centres undefined),inactive
10,CC(C)(O)c1ccc(CNC(=O)c2cccnc2Oc2ccc3nonc3c2)cc1,inactive
11,NC1[C@H]2CN(c3nc4c(cc3F)c(=O)c(C(=O)O)cn4-c3ccc(F)cc3F)C[C@@H]12 (some centres undefined),inactive
12,CC1=C(CC=O)C(C)(C)CCC1,inactive
13,CC(=O)NC1(c2cccc(F)c2)CCN(CC[C@@]2(c3ccc(Cl)c(Cl)c3)CN(c3ccccc3)C(=O)CO2)CC1,inactive
14,O=C(CCc1ccc(O)cc1)c1c(O)cc(O)cc1O,inactive
15,C[C@@H](O)[C@H]1C(=O)N2C(C(=O)O)=C([C@H]3CCCO3)S[C@H]12,inactive
16,O=c1cc(-c2ccccc2)oc2cc(O)cc(O)c12,inactive
17,O=C(OC(=O)c1ccccc1)c1ccccc1,inactive
18,C=CC(C)(CCC=C(C)C)OC(=O)CC(C)C (centres undefined),inactive
19,CC=C(Cl)Cl,inactive
